The full list was thinned out, with hits kept by preference.
CBX7 inh – inhibitors of human CBX7 binding to H3K27me3 peptide | AlphaScreen His6-CBX7 / biotin-H3K27me3 peptide binding; stronger effect = lower value | normalised signal (fraction of DMSO) (concentration not given with the values) | hit rate 1.1% among 66,000; in the data active means normalised signal below about 0.5
Target sequence (O95931 whole entry, looked up): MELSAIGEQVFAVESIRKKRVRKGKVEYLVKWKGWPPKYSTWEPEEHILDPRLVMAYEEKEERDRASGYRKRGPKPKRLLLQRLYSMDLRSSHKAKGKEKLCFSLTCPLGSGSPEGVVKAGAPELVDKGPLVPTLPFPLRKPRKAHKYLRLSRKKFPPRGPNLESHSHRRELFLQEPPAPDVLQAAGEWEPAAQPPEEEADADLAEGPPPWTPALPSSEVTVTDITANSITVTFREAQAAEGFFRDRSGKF
* marks the source's active call; other numbers are inactive results; ! = a repeat was not active.

SMILES	CBX7 inh
Cc1nnc(NC(=O)c2ccc(S(=O)(=O)N3CCCC3)cc2)o1	0.0237*
COc1cccc(CNS(=O)(=O)c2ccc3[nH]cc(C(=O)O)c(=O)c3c2)c1	0.897
CCCN(CCC)S(=O)(=O)c1ccc(C(=O)Nc2nnc(C)o2)cc1	0.0834*
COc1ccc(N2CCC(CNS(=O)(=O)c3cccc(Cl)c3)C2)cc1 (stereo not given)	0.474*
COc1ccccc1Nc1nc(-c2c(C)nc3ccccn23)cs1	0.96
CCCCN(CC)S(=O)(=O)c1ccc(C(=O)Nc2nnc(C3CC3)o2)cc1	0.0365*
CN(c1ccccc1)S(=O)(=O)c1ccc(C(=O)Nc2nnc(-c3ccc(Cl)s3)o2)cc1	0.39*
COc1ccc(Cl)cc1C(=O)Nc1nnc(C)s1	1.02
CC(C)CN(CCNC(=O)CC(C(=O)N1CCc2ccccc21)n1ccnc1)CC(C)C (stereo not given)	0.976
CCN(CC)S(=O)(=O)c1ccc(C(=O)Nc2nnc(-c3cccs3)o2)cc1	0.734
COc1ccc(-c2nc(-c3cccc4ccccc34)[nH]c2-c2ccc(OC)cc2)cc1	0.826
Cc1ccc(NC(=O)CSc2nnc(-c3cccnc3)n2Cc2ccccc2)c(C)c1	1.01
COc1ccc(OCC(O)CN2CCCCC2)cc1 (stereo not given)	1.02
CCc1nnc(NC(=O)c2ccc(S(=O)(=O)N(C)C3CCCCC3)cc2)o1	0.0649*
CSCC[C@@H](C(=O)Nc1cccc(F)c1)N1Cc2ccccc2C1=O	0.488*
CCOC(=O)c1cnc2ccc(OCC)cc2c1N1CCCC1	0.903
Cc1cc(C)nc(NC2=NCC(=O)N2c2ccc(Oc3ccccc3)cc2)n1	1.05
c1ccc(-c2nc(N3CCOCC3)c3ccccc3n2)cc1	1.05
CCC(C)NC(=O)CC(C(=O)N1CCc2ccccc21)n1ccnc1 (stereo not given)	1
Cc1ccc(N2C(=O)CC(NCCc3ccc(Cl)cc3)C2=O)cc1 (stereo not given)	1.06
COc1cccc(N2CCN(C(=O)CCc3c(C)nc4ncnn4c3C)CC2)c1	1.04
Clc1ccc(-c2csc(Nc3ccc4ccccc4c3)n2)cc1Cl	0.591
Cc1cc(C)n(-c2nc3ccccc3nc2Nc2ccc(C(C)C)cc2)n1	2.8
CCOC(=O)c1cc(-c2ccc(OC)cc2)n(CCC(=O)NCCc2ccc(C)cc2)c1C	0.994
CCCc1cc(-c2nc(-c3cccc([N+](=O)[O-])c3)cs2)ccn1	0.429*
SMILES	CBX7 inh
CC(C)n1cnc2cc(NCc3ccccn3)ccc21	0.227*
COc1ccc(Nc2cc(C(=O)NCCN(Cc3ccccc3)C(C)C)c3ccccc3n2)cc1OC	0.541
Cc1nc(N)sc1-c1csc(Nc2ccc(Cl)cc2)n1	0.383*
O=C(O)C1Cc2c([nH]c3ccccc23)C(c2ccc(OC(F)F)cc2)N1 (stereo not given)	0.959
Cc1cc(C)n2c(Nc3ccccc3C)c(-c3ccccn3)nc2n1	1.07
CCOC(=O)c1cnc2ccc(OCC)cc2c1Nc1ccc(OCC)cc1	1.09
COc1cc(OC)cc(-c2nnc(NC(=O)c3ccc(S(=O)(=O)N4CCOCC4)cc3)o2)c1	0.85
O=C(Nc1ccccc1C(=O)O)c1cc(S(=O)(=O)N2CCCC2)c(Cl)cc1Cl	1.03
CCc1nnc(NC(=O)c2ccc(S(=O)(=O)N(C)C)cc2)o1	0.0418*
CC(C)c1ccc(C2c3c(-c4ccccc4)n[nH]c3C(=O)N2c2ccccc2)cc1 (stereo not given)	0.845
COc1cc(Nc2nc(-c3ccc(C)cc3)cs2)c(OC)cc1Cl	0.46*!
CC(C)OCCCNC(=O)c1ccc2c(c1)N(Cc1cccc(F)c1)C(=O)c1ccccc1S2	0.979
CC1CCC(NC(=O)C2CCN(C(=O)c3cc4sccc4n3Cc3ccc(Cl)cc3)CC2)CC1 (stereo not given)	1.04
O=C(Nc1ccc(-c2nc3cc(Cl)ccc3o2)cc1)c1ccc2ccccc2c1	1.12
Cc1nc(C)c(-c2csc(Nc3ccc(Cl)cc3)n2)s1	0.588
CCOc1ccc(NC(=O)c2cnc(Nc3ccc(OC)cc3)c3ccccc23)cc1	0.971
Cn1ccnc1SCC(=O)Nc1ccc(F)c(F)c1	1.03
O=C(COc1ccc(Cl)cc1Cl)Nc1c(-c2ccccc2)nc2ccccn12	0.899
COC(=O)CNc1c(-c2ccccn2)nc2ccccn12	0.281*
COc1ccccc1C(=O)NCCc1c(C)[nH]c2ccc(OCc3ccccc3)cc12	0.436*
COc1cc(NC(=O)c2cccs2)c2ncccc2c1	1.07
COc1ccc(OC)c(CNc2sc3c(c2C(=O)Nc2cc(OC)ccc2OC)CCCC3)c1	0.579
CCOC(=O)c1ccc(NC(=O)CSc2nnc(-c3cccnc3)o2)cc1	1.02
CCCC(=O)Nc1ccc(-c2nc3ccc(C)cc3s2)cc1	0.937
O=S(=O)(c1ccccc1)c1nc(-c2ccccc2F)oc1N1CCCCCC1	0.98
SMILES	CBX7 inh
CC(C)Cc1ccc(C(C)C(=O)Nc2ccc(Br)cn2)cc1 (stereo not given)	1.18
COC(=O)c1c[nH]n2c(NC3CCCCC3)c(-c3cccc(Br)c3)nc12	0.517
CCCC(=O)NC(c1ccc(C)cc1)c1cc(Cl)c2cccnc2c1O (stereo not given)	0.72
CCOC(=O)c1c(NC(=O)COc2ccccc2C)sc2c1CCN(C(C)=O)C2	0.887
Cc1[nH]c2ccc(OCc3ccccc3)cc2c1CCNC(=O)COc1ccc(F)cc1F	0.534
CCc1ccc(NC(=O)N(CCC(C)C)C2CCN(C(C)C)CC2)cc1	1.07
Cc1ccn2c(Nc3ccc(C(C)C)cc3)c(-c3ccsc3)nc2c1	1.02
COc1ccccc1Nc1cc(C)nc2c(OC)cccc12	0.766
CCc1ccc(Nc2cc(C)c3ccccc3n2)cc1	1.78
Cc1cccc(NC2c3ccccc3C(=O)N2c2ccc(Cl)cn2)c1C (stereo not given)	0.927
CCOC(=O)CCCCC(=O)c1[nH]c(=O)[nH]c1CSc1nnc2c(n1)[nH]c1ccccc12	0.423*
C=C(C)Cn1c(C(C)NC(C)=O)nc2ccccc21 (stereo not given)	1.04
O=C(CC(C(=O)N1CCc2ccccc21)n1ccnc1)NCCCN1CCCCCC1 (stereo not given)	1.03
CC(C(=O)N1CCC(C(N)=O)CC1)C1Sc2ccccc2N(Cc2ccc(F)cc2Cl)C1=O (stereo not given)	1.1
CC(C)CN(CC(C)C)S(=O)(=O)c1ccc(C(=O)Nc2nnc(C3CC3)o2)cc1	0.00617*
CCOc1ccc(NC(=O)C2CC2(c2cccc(C)c2)c2cccc(C)c2)cc1 (stereo not given)	1.05
CCC(C)c1ccc(NC(=O)c2cc3ccccc3o2)cc1 (stereo not given)	1.12
CCOC(=O)c1cnc2ccc(C)cc2c1Nc1ccc(OCC)cc1	0.932
CCOc1cc2c(cc1OCC)C1C(C(=O)Nc3ccccc3CC)c3ccccc3C(=O)N1CC2 (stereo not given)	1.01
O=C(CCCNS(=O)(=O)c1ccc2c(c1)CCC(=O)N2)NCc1ccc(Cl)cc1	1.01
COc1ccc(-c2cc(C(=O)Nc3cccc(Cl)c3C)no2)cc1OC	0.839
COC(=O)c1c[nH]n2c(=O)c(Cc3cccc(Cl)c3)c(C)nc12	0.981
Cc1c(C(=O)NCCN2CCCC2)sc2ncn(CC(=O)N3CCCCC3C)c(=O)c12 (stereo not given)	1.02
COc1cc(OC)cc(-c2cc3nc(C)c(CCC(=O)NCc4cccnc4)c(C)n3n2)c1	0.934
COC(=O)c1c[nH]n2c(NCCc3ccccc3)c(-c3cccc(OC)c3)nc12	0.856
CC(NS(=O)(=O)c1ccccc1)C(c1cccs1)N1CCN(c2ccccc2F)CC1 (stereo not given)	0.937
